# High-throughput results as filed in PubChem BioAssay.
# HT1080 IDH1KD tx: qHTS for induction of synthetic lethality in tumor cells producing 2HG: qHTS for the HT-1080-IDH1KD cell line; 2% of 360,000 active; HT-1080 IDH1 knockdown viability, ATP luminescence, 48 h; Potency, µM (doses to about 46.1 µM), without a hit: at the highest dose activity, negative = toxicity, actives largely listed as cytotoxic; AID 686971, 2013;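 note: potency is the fitted concentration of half-maximal effect; 0% = DMSO wells and -100% = cell-free medium wells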
#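 After a 2 h attachment period, IDH1KD HT-1080 cells took pin-transferred compound for 48 h at 37 °C; ATP-based luminescence after 10 min room-temperature reagent incubation reported viability.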
# TDP1 cell noCPT: qHTS for Inhibitors of human tyrosyl-DNA phosphodiesterase 1 (TDP1): qHTS in cells in absence of CPT. 15% of 420,000 active. DT40 Tdp1-/- hTDP1 cells, no CPT, ATP luminescence, 48 h. AID 686978, 2013. Potency, µM (top dose mostly 46.2 µM), for the others: top-dose activity change, negative = growth inhibition, actives largely listed as inhibitors; note: potency is the fitted concentration of half-maximal effect; nearly all actives have a fitted effect of over 55% in size
#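 Chicken DT40 Tdp1-/- cells stably complemented with human TDP1 were seeded at 400 cells/well with DMSO in place of 20 nM camptothecin. After compound pinning, cells grew at least 48 hr at 37 °C; viability read by CellTiter-Glo luminescence.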
# 12-LOX inh: Primary qHTS assay for inhibitors of human arachidonate 12S-lipoxygenase (ALOX12): Round 2; Polyunsaturated fatty acid lipoxygenase ALOX12 (Homo sapiens), P18054; purified 12hLO, xylenol orange hydroperoxide absorbance; Potency, µM (top dose mostly 108 µM), without a hit: top-dose activity change, negative = inhibition, usual class: inhibitors; 1.1% of 580,000 active; note: potency is the fitted concentration of half-maximal effect
# Target sequence (P18054 whole entry, looked up): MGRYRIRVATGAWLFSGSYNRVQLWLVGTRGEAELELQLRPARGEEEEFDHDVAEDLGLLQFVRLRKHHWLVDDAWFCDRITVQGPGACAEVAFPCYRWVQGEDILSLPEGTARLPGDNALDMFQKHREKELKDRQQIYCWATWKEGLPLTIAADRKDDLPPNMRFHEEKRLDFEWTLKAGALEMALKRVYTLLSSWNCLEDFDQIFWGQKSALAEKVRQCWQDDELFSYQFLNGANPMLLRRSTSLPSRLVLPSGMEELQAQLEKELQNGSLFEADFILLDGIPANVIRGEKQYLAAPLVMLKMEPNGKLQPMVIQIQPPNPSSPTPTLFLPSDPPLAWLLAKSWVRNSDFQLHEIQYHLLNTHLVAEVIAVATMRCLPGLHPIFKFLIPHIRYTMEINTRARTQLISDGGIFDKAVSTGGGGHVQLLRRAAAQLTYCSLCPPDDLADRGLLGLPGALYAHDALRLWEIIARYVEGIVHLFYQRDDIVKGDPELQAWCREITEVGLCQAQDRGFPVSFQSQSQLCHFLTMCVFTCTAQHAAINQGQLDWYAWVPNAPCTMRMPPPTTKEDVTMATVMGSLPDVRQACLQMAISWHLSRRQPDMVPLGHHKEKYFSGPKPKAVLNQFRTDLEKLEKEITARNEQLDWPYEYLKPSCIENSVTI
#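 Purified human 12hLO at 150 nM in 25 mM Hepes, 0.01% Triton X-100, pH 7.0, preincubated 15 min at room temperature with compound. Reaction started with 40 uM arachidonic acid, 30 min at room temperature. Hydroperoxide measured by Fe-xylenol orange, 573/405 nm absorbance ratio.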
# DT40 TDP1 CPT: qHTS for Inhibitors of human tyrosyl-DNA phosphodiesterase 1 (TDP1): qHTS in cells in presence of CPT | chicken DT40 Tdp1-/-;hTDP1 cells + 20 nM CPT, ATP luminescence, 48 h | Potency, µM (titrated, usually from 46.2 µM), for inactives: at the top dose activity change, negative = growth inhibition, most hits filed as inhibitors | 12% of 420,000 active | AID 686979, 2013; note: potency is the fitted concentration of half-maximal effect; nearly all actives have a fitted effect of over 55% in size
#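 Chicken DT40 Tdp1-/- cells stably complemented with human TDP1 were seeded at 400 cells/well in medium containing 20 nM camptothecin, exposed to pin-transferred compounds, and grown at 37 °C for at least 48 hr. Viability was read as ATP luminescence.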
# HT1080NT lethal: qHTS for induction of synthetic lethality in tumor cells producing 2HG: qHTS for the HT-1080-NT fibrosarcoma cell line. AID 686970, 2013. 1.6% of 360,000 active. HT-1080-NT fibrosarcoma viability, CellTiter-Glo ATP luminescence, 48 h. Potency, µM (highest dose often 46.1 µM), inactives show top-dose activity, negative = less viability, usual class: cytotoxic;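 note: NT is the 2HG producing partner of a matched IDH1 knockdown line; potency is the fitted concentration of half-maximal effect; 0% = DMSO-treated cells and -100% = media-only wells without cells; nearly all actives have a fitted effect of over 55% in size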
#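 Toxicity toward the 2HG-producing NT line was scored as %Activity, normalised to DMSO and no-cell wells, from CellTiter-Glo luminescence after 48 hours' treatment.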
# IL1B secr inh: qHTS for Inhibitors of Inflammasome Signaling: IL-1-beta AlphaLISA Primary Screen | THP-1 LPS/ATP IL-1B secretion, AlphaLISA, 16 h; stronger effect = lower value | activity change, % at 57.5 µM | 4.7% of 360,000 active; in the data active = activity change below about -50%; inconclusive = mostly about -30% to -49%
#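 THP-1 cells pretreated 1 hr with compounds (up to 57.5 uM final), then stimulated with LPS (250 ng/mL final) plus ATP (1.25 mM final); secreted IL-1B measured by AlphaLISA after 16 hr, decreased signal indicating inhibition.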
# Active calls of the source: *; ? = inconclusive; . = no result given; ! = not confirmed by another sample; [ ] = another dose, or the depositor's remark. This is one part of a sample in which hits are shown more often than they occur. Unless noted, calls come from the whole dose curve; as a rule, active = well fitted curve in the direction sought with a large enough effect; inconclusive = small, poorly fitted or top-dose-only effect, or another doubt; inactive = no such curve, though single readings can be large; an effect the other way counts as inactive or inconclusive. Unless noted, % is set by controls: 0 for no effect and ±100 for the full control effect.
SMILES,HT1080 IDH1KD tx,TDP1 cell noCPT,12-LOX inh,DT40 TDP1 CPT,HT1080NT lethal,IL1B secr inh
CCOC(=O)c1c(C(=O)OCC)c(C)n(CCc2ccc(OC)c(OC)c2)c1C,5%,?,-1%,23µM*,8%,1
CCOC(=O)c1ccccc1NC(=O)NCc1cccn1Cc1ccc(F)cc1,.,23µM*,6%,23µM*,.,.
O=C(C[n+]1cccc(NC(=O)c2ccccc2)c1)c1ccc(NC(=O)c2ccccc2)cc1,-11%,?,18%,23µM*,-8%,?
COc1ccc(C(=O)Nc2sc3c(c2C(N)=O)CCCC3)cc1OC,.,.,231%,.,.,.
CN(C)/C=N/c1c(C#N)cnn1-c1ncnc2sc(-c3ccccc3)cc12,-11%,18µM*,3%,21µM*,-9%,-16
CN(c1ccc(O)cc1)S(=O)(=O)c1ccc2ccccc2c1,-12%,?,?,12%,-21%,-62*
Cc1cc(=O)c2c(O)c3c(O)cc(=O)c4c3c3c(cc(O)c1c23)C(C)(C)C=4O,.,0.73µM*,?,1µM*!,.,.
Cc1noc(NS(=O)(=O)c2ccc(N/C=C\C(=O)c3ccc4c(c3)OCO4)cc2)c1C,10µM*,-23%,?,-23%,-2%,6
CCc1ccc(NC(=O)c2ncoc2-c2ccc(OC)c(OC)c2)cc1,.,.,-31%,.,.,.
CNC(=S)N/N=C(\C)c1cccc([N+](=O)[O-])c1,25%,2.9µM*,?,1.3µM*,-1%,-16
Cc1cn2nc(C(=O)NCc3ccccc3)cc2c(N(C)Cc2ccccc2)n1,.,.,37%,.,.,.
COc1cccc(Nc2ccc(-n3ccnc3)nn2)c1,17%,6%,15%,14%,18%,-11
COc1cc2c(cc1OC)CN(C(=O)c1ccc(OC)c(S(=O)(=O)N3CCCC3)c1)CC2,-16%,29µM*,7%,?,-6%,-8
N#Cc1nc(-c2ccc(S(=O)(=O)N3CCCCCC3)cc2)oc1NCCCn1ccnc1,.,.,5%,.,.,.
O=C(CSc1nc2ccccc2c(=O)n1-c1cccc(C(F)(F)F)c1)NC1CC1,-1%,?,-17%,18µM*,-7%,?
CN(C)c1ccc(C=c2c3ccccc3n3c2c2c([n+]3C)CCCC2)cc1,6.5µM*,0.33µM*,?,0.41µM*,?,-111*
COC1C(=O)N(C2CCN(C(=O)c3cc(C)nn3C)CC2)C12CCOCC2 (stereo not given),.,.,3%,.,.,.
O=C1C(Cl)=C(Nc2ccc3cn[nH]c3c2)C(=O)c2ccccc21,2.6µM*,2.1µM*,?,1.6µM*,?,-99*
CC(O)CNc1nc2c(c(=O)n(C)c(=O)n2C)n1Cc1cccc(F)c1 (stereo not given),.,.,60%,.,.,.
CC(C)c1cc(C(=O)Nc2cccc(C(F)(F)F)c2)nn1C1CCS(=O)(=O)C1 (stereo not given),.,.,-16%,.,.,.
COc1cc(CCC(=O)N2CC(c3noc(C4CCCN4C(C)=O)n3)C2)on1 (stereo not given),.,.,8%,.,.,.
Cc1c(C(=O)Nc2ccc(C(C)C)cc2)sc2nc3n(c(=O)c12)CCC3,.,21µM*,-13%,16µM*,.,.
O=C1c2ccc(-c3nc4ccccc4o3)cc2C(=O)N1Cc1ccncc1,.,.,15%,.,.,.
Cc1ccc(C(=O)COC(=O)C2CC(=O)N(NC(=O)c3ccc(Cl)c(Cl)c3)C2)cc1C (stereo not given),.,.,3%,.,.,.
COc1cccc(CNc2ccc3[nH]c(=O)[nH]c3c2)c1OCc1ccccc1F,-3%,-27%,-30%,?,-5%,-23
SMILES,HT1080 IDH1KD tx,TDP1 cell noCPT,12-LOX inh,DT40 TDP1 CPT,HT1080NT lethal,IL1B secr inh
Cc1cccc(N2CCN(c3nc4ccccc4c4nnc(C)n34)CC2)c1C,.,12µM*,-2%,13µM*,.,.
COc1ccc2cc(C(=O)NCc3ccc4c(c3)CCN4C(=O)c3ccc(C)cc3)[nH]c2c1,.,?,?,13µM*,.,.
COc1cccc2[nH]c(C(=O)NCc3ccc4c(c3)CCN4C(=O)c3ccc(F)cc3)cc12,.,?,-19%,?,.,.
Cc1c(C(=O)N(C)c2cccc(C(F)(F)F)c2)sc2nc3n(c(=O)c12)CCCCC3,.,15µM*,-26%,?,.,.
CC(C)CN1CCN(C2CCOC3(CCN(C(=O)c4ccc5[nH]ccc5c4)CC3)C2)CC1 (stereo not given),.,.,17%,.,.,.
O=C(/C=C/c1ccco1)Nc1nnc(-c2ccco2)s1,-10%,?,-21%,?,-20%,31
O=C(N/N=C/c1ccccn1)c1cc(-c2ccc(Br)cc2)nc2ccccc12,?,1.8µM*,136%,2.6µM*,?,-96*
CCN(CC)S(=O)(=O)c1ccc(OC)c(NC(=O)C(C)Oc2ccc3c(C)cc(=O)oc3c2)c1 (stereo not given),-17%,18µM*,-26%,?,-9%,3
O=C(c1cccc(Br)c1)N1CCN(c2cnn(-c3ccccc3)c(=O)c2Cl)CC1,-16%,16µM*,-6%,?,-10%,21
CC(c1cccs1)N(Cc1ccco1)C(=S)Nc1ccc(F)c(Cl)c1 (stereo not given),-3%,20%,-9%,2%,5%,9
CCN(CC)S(=O)(=O)c1ccc(OC)c(NC(=O)c2cc([N+](=O)[O-])ccc2N2CCOCC2)c1,0%,16µM*,6%,?,-3%,-4
CC(C(=O)NC(C)(C)C)n1c(-c2ccccc2)nc2ccccc21 (stereo not given),1%,-5%,5%,7%,14%,-19
COCCNc1ncnc2c1ncn2[C@H]1CN(Cc2ccc(-c3ccccc3)cc2)C[C@@H](CO)O1,?,21µM*,-13%,18µM*,-28%,1
O=C(Cc1ccsc1)N1CCC2(CCCN(CC3CCC3)C2=O)C1 (stereo not given),.,.,6%,.,.,.
CCN1C2=NCCCN2c2ccccc21,22%,-18%,0%,-5%,13%,0
CC(C)NC(=O)[C@@H]1C[C@H](N)CN1C(=O)c1cccc(S(C)(=O)=O)c1,.,.,25%,.,.,.
CCCCn1cc(S(=O)(=O)c2ccc(Cl)cc2)c(=O)c2cc(F)c(N3CCCCC3)cc21,.,12µM*,-7%,12µM*,.,.
CCOc1ccc(C(=O)OCc2ccccc2C#N)cc1,.,.,-25%,.,.,.
O=c1c2ccccc2cnn1CN1CCN(S(=O)(=O)c2cccc(Cl)c2Cl)CC1,.,.,-11%,.,.,.
O=C(Nc1ccncc1)c1ccc(Cl)c(S(=O)(=O)N2CCCCC2)c1,8.2µM*,16µM*,.,13µM*,?,-11
